# The supplement of paper PMC6555819
# Experiments:
# Experiment in all cases: PBM binding z-score (relative to random genomic background probes); higher = stronger binding; sequences stand for … in GC…GCGATTGACAGCGTAGAATGAAGG
# [1] = system: FXR:RXRa (NR concentration 270 nM, RXRa partner concentration 90 nM)
# In short: (§1)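 Custom Agilent 4×180K protein-binding microarrays carried double-stranded probes, each with a 34-nt variable region. These regions held direct-repeat seeds, single-nucleotide variants, half-site ablations and random human genomic background sequences. Ligand-free nuclear receptor dimers were incubated on the arrays for 1 h, antibodies against each partner (one per run) detected binding, and scanned fluorescence was regression-normalized. Binding z-scores take the random background probes as reference.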
# [2] = system: LXRa:RXRa (NR concentration 270 nM, RXRa partner concentration 90 nM)
# In short: as §1
# [3] = system: LXRa homodimer (NR concentration 270 nM)
# In short: as §1
# [4] = system: LXRb:RXRa (NR concentration 270 nM, RXRa partner concentration 90 nM)
# In short: as §1
# [5] = system: LXRb homodimer (NR concentration 270 nM)
# In short: as §1
# [6] = system: PPARa:RXRa (NR concentration 270 nM, RXRa partner concentration 90 nM)
# In short: as §1
# [7] = system: PPARg:RXRa (NR concentration 180 nM, RXRa partner concentration 90 nM)
# In short: as §1
# [8] = system: PPARg:RXRa 270nM:90nM, anti-RXR (NR concentration 270 nM, RXRa partner concentration 90 nM)
# In short: as §1
# [9] = system: PPARg:RXRa 30nM:10nM, anti-RXR (NR concentration 30 nM, RXRa partner concentration 10 nM)
# In short: as §1
# [10] = system: PPARg:RXRa 90nM:30nM, anti-RXR (NR concentration 90 nM, RXRa partner concentration 30 nM)
# In short: as §1
# [11] = system: PPARg:RXRa DBDmut IVT, anti-RXR (DBD mutation: RXRa K156A/R161A, NR concentration 270 nM, RXRa partner concentration 90 nM)
# In short: as §1
# [12] = system: PPARg:RXRa IVT, anti-PPARg (NR concentration 270 nM, RXRa partner concentration 90 nM)
# In short: as §1
# [13] = system: PPARg DBDmut:RXRa IVT, anti-PPARg (DBD mutation: PPARg1 K132A/R137A, NR concentration 270 nM, RXRa partner concentration 90 nM)
# In short: as §1
# [14] = system: PPARg DBDmut IVT, anti-PPARg (DBD mutation: PPARg1 K132A/R137A, NR concentration 270 nM)
# In short: as §1
# [15] = system: PPARg homodimer (NR concentration 180 nM)
# In short: as §1
# [16] = system: PXR:RXRa (NR concentration 270 nM, RXRa partner concentration 90 nM)
# In short: as §1
# [17] = system: PXR homodimer (NR concentration 270 nM)
# In short: as §1
# [18] = system: RARa:RXR (NR concentration 270 nM, RXRa partner concentration 90 nM)
# In short: as §1
# [19] = system: RARa homodimer (NR concentration 270 nM)
# In short: as §1
# [20] = system: RARb:RXRa (NR concentration 270 nM, RXRa partner concentration 90 nM)
# In short: as §1
sequence,measurement,setting,value
CTCGGAAGGTCGTGCTCAGGTGAGTATACCAAAC,PBM binding z-score,[1],1.88
same,PBM binding z-score,[2],1.55
same,PBM binding z-score,[3],-0.00824
same,PBM binding z-score,[4],1.29
same,PBM binding z-score,[5],-0.534
same,PBM binding z-score,[6],2.79
same,PBM binding z-score,[7],0.376
same,PBM binding z-score,[8],1.25
same,PBM binding z-score,[9],0.069
same,PBM binding z-score,[10],0.755
same,PBM binding z-score,[11],0.012
same,PBM binding z-score,[12],0.881
same,PBM binding z-score,[13],-0.0386
same,PBM binding z-score,[14],-0.266
same,PBM binding z-score,[15],0.944
same,PBM binding z-score,[16],1.55
same,PBM binding z-score,[17],-0.228
same,PBM binding z-score,[18],2.36
same,PBM binding z-score,[19],-0.507
same,PBM binding z-score,[20],2.5
AGAATGAGGCTAAGATCAGGGAAACAGAATACAT,PBM binding z-score,[1],-0.36
same,PBM binding z-score,[2],-0.634
same,PBM binding z-score,[3],-0.0824
same,PBM binding z-score,[4],-0.157
same,PBM binding z-score,[5],-0.737
same,PBM binding z-score,[6],-0.0265
same,PBM binding z-score,[7],0.645
same,PBM binding z-score,[8],0.202
same,PBM binding z-score,[9],0.113
same,PBM binding z-score,[10],0.138
same,PBM binding z-score,[11],0.345
same,PBM binding z-score,[12],0.552
same,PBM binding z-score,[13],0.582
same,PBM binding z-score,[14],0.0133
same,PBM binding z-score,[15],0.00249
same,PBM binding z-score,[16],-0.259
same,PBM binding z-score,[17],0.0356
same,PBM binding z-score,[18],-0.0952
same,PBM binding z-score,[19],0.229
same,PBM binding z-score,[20],0.158
ACTAGCAGGCCAAGGGTCACTCGAGATTAGTCCG,PBM binding z-score,[1],2.44
same,PBM binding z-score,[2],2.89
same,PBM binding z-score,[3],0.209
same,PBM binding z-score,[4],2.6
same,PBM binding z-score,[5],-0.293
same,PBM binding z-score,[6],4.51
same,PBM binding z-score,[7],7.9
same,PBM binding z-score,[8],7.44
same,PBM binding z-score,[9],6.36
same,PBM binding z-score,[10],8.11
same,PBM binding z-score,[11],1.3
same,PBM binding z-score,[12],3.54
same,PBM binding z-score,[13],-0.0207
same,PBM binding z-score,[14],-0.0831
same,PBM binding z-score,[15],2.15
same,PBM binding z-score,[16],3.15
same,PBM binding z-score,[17],-0.376
same,PBM binding z-score,[18],3.97
same,PBM binding z-score,[19],0.545
same,PBM binding z-score,[20],3.48
CCAGACAGGGGAGAAGGTAACTCAGCCTCGATTA,PBM binding z-score,[1],-0.354
same,PBM binding z-score,[2],-0.331
same,PBM binding z-score,[3],-0.147
same,PBM binding z-score,[4],-0.0664
same,PBM binding z-score,[5],-0.72
same,PBM binding z-score,[6],-0.0873
same,PBM binding z-score,[7],0.239
same,PBM binding z-score,[8],0.0493
same,PBM binding z-score,[9],-0.552
same,PBM binding z-score,[10],0.0211
same,PBM binding z-score,[11],0.0282
same,PBM binding z-score,[12],-0.359
same,PBM binding z-score,[13],-0.398
same,PBM binding z-score,[14],-1.2
same,PBM binding z-score,[15],0.413
same,PBM binding z-score,[16],-0.427
same,PBM binding z-score,[17],-0.0553
same,PBM binding z-score,[18],-0.353
same,PBM binding z-score,[19],0.21
same,PBM binding z-score,[20],-0.286
CGTCAAAGTTCAACTAAGGTAAAGTAAAGCACGC,PBM binding z-score,[1],6.88
same,PBM binding z-score,[2],6.38
same,PBM binding z-score,[3],3.13
same,PBM binding z-score,[4],4.16
same,PBM binding z-score,[5],2.1
same,PBM binding z-score,[6],5.3
same,PBM binding z-score,[7],4.8
same,PBM binding z-score,[8],5.57
same,PBM binding z-score,[9],2.59
same,PBM binding z-score,[10],4.36
same,PBM binding z-score,[11],0.496
same,PBM binding z-score,[12],2.11
same,PBM binding z-score,[13],0.89
same,PBM binding z-score,[14],1.16
same,PBM binding z-score,[15],3.47
same,PBM binding z-score,[16],5.32
same,PBM binding z-score,[17],2.92
same,PBM binding z-score,[18],4.16
same,PBM binding z-score,[19],2.06
same,PBM binding z-score,[20],5.39
CCGACTGGGGCGAAGGTTACCATACTCAGTACGA,PBM binding z-score,[1],-0.11
same,PBM binding z-score,[2],-0.108
same,PBM binding z-score,[3],-0.381
same,PBM binding z-score,[4],0.654
same,PBM binding z-score,[5],-1.24
same,PBM binding z-score,[6],3.09
same,PBM binding z-score,[7],7.04
same,PBM binding z-score,[8],7.02
same,PBM binding z-score,[9],5.36
same,PBM binding z-score,[10],6.85
same,PBM binding z-score,[11],1.13
same,PBM binding z-score,[12],2.83
same,PBM binding z-score,[13],-0.805
same,PBM binding z-score,[14],-0.462
same,PBM binding z-score,[15],0.137
same,PBM binding z-score,[16],0.261
same,PBM binding z-score,[17],-0.624
same,PBM binding z-score,[18],0.961
same,PBM binding z-score,[19],-0.33
same,PBM binding z-score,[20],0.726
ACTAGCAGGCCAAGTTTGGGTCACTCAAACAAAG,PBM binding z-score,[1],0.133
same,PBM binding z-score,[2],0.0719
same,PBM binding z-score,[3],-0.339
same,PBM binding z-score,[4],0.663
same,PBM binding z-score,[5],-0.95
same,PBM binding z-score,[6],1.49
same,PBM binding z-score,[7],0.094
same,PBM binding z-score,[8],0.413
same,PBM binding z-score,[9],-0.485
same,PBM binding z-score,[10],0.0599
same,PBM binding z-score,[11],1.09
same,PBM binding z-score,[12],1.22
same,PBM binding z-score,[13],-0.627
same,PBM binding z-score,[14],-1.37
same,PBM binding z-score,[15],0.284
same,PBM binding z-score,[16],0.859
same,PBM binding z-score,[17],-0.237
same,PBM binding z-score,[18],1.45
same,PBM binding z-score,[19],-0.797
same,PBM binding z-score,[20],1.83
